# The sample as a whole holds a higher share of hits than the screen did.
# CHX counter = affects cycloheximide protein synthesis inhibition readout, counter-screen | cell reporter, cycloheximide protein synthesis inhibition counterscreen | max response, % | 300,000 compounds, 12% hits | AID 2314; in the data active = max response mostly above about 13%, no sharp cut-off; inactive = mostly below about 14%; note: read at 38.3 µM for the half of the compounds with a filed dose
# Giardia FBPA inh = Giardia lamblia aldolase inhibition. A8B2U2. purified Giardia FBPA. Potency, µM (highest dose often 59.6 µM), actives largely listed as inhibitors. 290,000 compounds, 0.71% hits; note: nearly all actives have a fitted effect of over 55% in size
#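 40 nM FBPA preincubated 10 min at RT with compound (up to 57.5 uM final), then substrate plus GAPDH/TPI/NAD/arsenate coupling and diaphorase/resazurin added. Fluorescence read after 20 min at RT, 525/598 nm.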
# Tb PYK inh = inhibitors of Trypanosoma brucei pyruvate kinase; Q57TT1; TbPYK enzyme, Kinase-Glo Plus ATP luminescence, 45 min; Potency, µM (doses to about 76.8 µM), most hits filed as inhibitors; 410,000 compounds, 0.12% hits; AID 624173; note: nearly all actives have a fitted effect of over 50% in size
#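 Glycolytic pyruvate kinase of T. brucei was incubated with substrate, test compound and 130 uM ADP for 45 minutes at room temperature. Luminescent Kinase-Glo Plus signal was measured after 10 minutes.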
# Shiga inhibitor = Shiga toxin inhibition; 290,000 compounds, 9.2% hits; inhibition, % at 38.7 µM; Vero cells, Shiga toxin protein synthesis inhibition reporter; in the data active = inhibition mostly above about 28%, no sharp cut-off; inactive = mostly below about 43%
# LmPK inh = blocks Leishmania mexicana pyruvate kinase activity. purified LmPK, Kinase-Glo ATP luminescence, 1 h. Potency, µM (titrated, usually from 57.5 µM), usual class: inhibitors. 290,000 compounds, 0.37% hits
# Target sequence (Q27686 whole entry, looked up): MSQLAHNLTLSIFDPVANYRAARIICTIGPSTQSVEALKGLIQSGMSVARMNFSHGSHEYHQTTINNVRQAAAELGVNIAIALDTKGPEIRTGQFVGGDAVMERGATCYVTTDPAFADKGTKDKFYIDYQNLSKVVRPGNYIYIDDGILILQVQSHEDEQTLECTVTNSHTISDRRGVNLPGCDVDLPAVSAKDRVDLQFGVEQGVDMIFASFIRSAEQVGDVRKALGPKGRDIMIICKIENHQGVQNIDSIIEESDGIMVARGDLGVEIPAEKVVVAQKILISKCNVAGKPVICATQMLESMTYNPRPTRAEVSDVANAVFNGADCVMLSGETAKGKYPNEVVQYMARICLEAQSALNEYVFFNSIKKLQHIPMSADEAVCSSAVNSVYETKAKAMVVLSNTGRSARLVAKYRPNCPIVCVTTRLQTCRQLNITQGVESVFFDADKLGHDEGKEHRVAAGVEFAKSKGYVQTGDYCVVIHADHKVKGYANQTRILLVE
#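 ATP generated from ADP (0.1 mM) and PEP (0.5 mM) by 0.1 nM LmPK over 1 h at room temperature (pH 7.2 imidazole buffer) was detected by coupled luciferase luminescence. Values were normalized to uninhibited and no-enzyme wells.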
# Sm TGR block = blocks Schistosoma mansoni thioredoxin glutathione reductase; Potency, µM (series often up to 114 µM), hits mostly inhibitors; 360,000 compounds, 3% hits; purified TGR, DTNB reduction, TNB absorbance 405 nm; Q962Y6; AID 485364; note: nearly all actives have a fitted effect of over 60% in size
#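 Kinetic colorimetric format: TGR-catalysed, NADPH-driven DTNB reduction monitored via TNB absorbance. Enzyme dispensed at 20 nM; compound exposure 15 min at room temperature before reaction start.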
# Numbers stand for hits; – = inactive; ? = inconclusive; · = no result shown; + = active, no number; [ ] = dose if it differs, or a comment. Unless noted, calls come from the whole dose curve; as a rule, active = well fitted curve in the direction sought with a large enough effect; inconclusive = small, poorly fitted or top-dose-only effect, or another doubt; inactive = no such curve, though single readings can be large; an effect the other way counts as inactive or inconclusive.
SMILES,CHX counter,Giardia FBPA inh,Tb PYK inh,Shiga inhibitor,LmPK inh,Sm TGR block
COc1ccccc1C(=O)Nc1ccc(NC(=O)c2ccco2)cn1,27.6,–,–,89.9,–,–
CCOc1ccc2nc(NC(=O)CN3CCN(CC)CC3)sc2c1,–,?,–,–,–,–
CCOc1cc(C2C3=C(CCCC3=O)N(C)C3=C2C(=O)CCC3)cc(Cl)c1O,–,–,–,–,–,35.5µM
Cc1cc(Br)ccc1NC(=O)CN(C)C(=O)c1cc([N+](=O)[O-])ccc1N1CCOCC1,·,·,–,·,·,–
Cc1cc(OI)c(C(C)C)cc1-c1cc(C(C)C)c(OI)cc1C,–,–,–,–,·,·
Cc1ccc(CNc2cccnc2)cc1,43,–,–,38,–,–
CC(C)CN1CCC(=O)N(CCOc2ccccc2)CC1,27.8,–,–,27.8,–,–
CCN(c1ccccc1)S(=O)(=O)c1c(C)nc2scc(C)n2c1=O,·,·,–,·,·,–
CCc1cc2c(=O)n(-c3ccc(C)cc3)cnc2s1,53,–,–,74,–,–
O=C(CSc1ccccn1)Nc1ccc(NC(=O)CSc2ccccn2)cc1,–,–,–,–,–,·
Cc1cc(C)c(S(=O)(=O)NCCSCc2ccco2)c(C)c1,·,·,–,·,·,13µM
CC(=O)CCc1c(C)c2cc(C)ccc2[nH]c1=O,33,–,–,–,–,–
Cc1cc(C)n2nc(SCc3nc4ccccc4[nH]3)nc2n1,–,–,–,+,–,–
COCCn1c(SCC(=O)c2ccc(C)cc2C)nc2cc(C(=O)NC3CCCC3)ccc2c1=O,·,·,–,·,·,–
Cc1sc2ccccc2[n+]1CCC(C)S(=O)(=O)[O-] (stereo not given),–,–,–,–,–,2µM
O=C(COc1ccccc1Cl)NCCCNC(=O)c1ccco1,–,–,–,–,–,–
COCCCNc1c2c3c(cccc3[nH]c1=O)C(=O)c1ccccc1-2,–,–,–,–,–,–
O=c1cc(-c2ccccc2)n2c(SCc3ccc(F)cc3)nnc2[nH]1,·,·,–,·,·,–
CC(C)CC(=O)/C(=C/c1ccc(N(C)C)cc1)n1cncn1,–,–,–,–,–,–
Cc1cc2ncn(C(=O)c3ccc(F)cc3)c2cc1C,–,–,–,–,–,–
Cc1ccc(C2=CSC3=NNC4(CCCCC4)NN23)cc1,53,–,–,88,–,–
N#Cc1ccc(N2C(=O)[C@@H]3C(C(=O)c4ccc5ccccc5n4)=NN[C@@H]3C2=O)cc1,–,–,–,–,–,50µM
O=C(NC(=S)Nc1ccc(N2CCOCC2)cc1)c1cccc(Cl)c1,–,–,–,–,–,22µM
Cc1ccc(NC(=S)Nc2ccc3cn[nH]c3c2)cc1,17.9,–,–,–,–,–
Cc1c(C)c2ccc(OCC(=O)NCc3ccccn3)cc2oc1=O,–,–,–,–,–,–
SMILES,CHX counter,Giardia FBPA inh,Tb PYK inh,Shiga inhibitor,LmPK inh,Sm TGR block
COC(=O)CC(=O)CSc1nc2cc(C(=O)NCC(C)C)ccc2c(=O)n1CCc1ccccc1,·,·,–,·,·,–
COc1ccc(CCNC(=O)Cn2cc(S(=O)(=O)Cc3ccccc3Cl)c3ccccc32)cc1OC,·,·,–[15.4 µM],·,·,–
O=C(c1n[nH]c2ccccc12)N1CCN(S(=O)(=O)c2ccc(Cl)cc2)CC1,·,·,–,·,·,–
Nc1c(-c2ccccc2)cnc2ncnn12,–,–,–,–,–,–
O=C(N/N=C/c1ccc(O)cc1)/C(=C/c1ccccc1)CCO,14,–,–,–,–,–
COc1cc(/C=N/n2nnnc2N)cc(OC)c1OC,–,–,–,–,–,–
COc1ccc(Cn2c(CO)cnc2SCc2ccc(F)cc2)cc1,·,·,–,·,·,–
CCOC(=O)C1CCN(C(=O)c2cc(COc3ccc(OC)c4ccccc34)on2)CC1,43,?,–,82,–,–
Cc1ccc(OCCOCCn2ccnc2)c(Br)c1,31,–,–,–,–,–
COC(=O)c1ccc(NC(=O)c2cccc(NC(=O)c3ccco3)c2)cc1,–,–,–,–,–,–
Cc1cccc(-n2c(C)c(C)c3c(N)ncnc32)c1,19.5,–,–,–,–,–
Cc1[nH]c2ccc(C(=O)NC3CCCC3)cc2c1C,·,·,–,·,·,–
CCOC(=O)C1CCN(C(=O)c2cc3c(=O)n4ccccc4nc3s2)CC1,23,·,–,–,–,–
CC(O)COc1ccc(/C(=N/O)c2ccccc2)cc1 (stereo not given),–,–,–,–,–,–
CS(=O)(=O)N(CC(=O)NCc1ccco1)c1ccccc1Cl,–,–,–,–,–,39.8µM
COc1ccc(OC)c(S(=O)(=O)NC(C)c2cnn(-c3ccccn3)c2C)c1 (stereo not given),–,·,–,–,–,–
COc1ccc(/C=C/C(=O)NC(=S)Nc2ccc(Br)cn2)cc1,11,–,–,–,–,–
Cc1csc(NC(=O)c2ccco2)n1,–,–,–,–,–,–
c1ccc2nc3c(nc2c1)OCC1CCCCN31 (stereo not given),54,–,–,108,–,–
CC(=O)c1ccc(NC(=O)C(C)Sc2nnc(C3CC3)n2C2CC2)cc1 (stereo not given),·,·,–,·,·,–
COc1ccc(C2=Nc3ccccc3N(CC(=O)Nc3cccc(C(C)=O)c3)C(=O)C2)cc1,·,·,–,·,·,–
N#C/C(=C\c1cccnc1)c1nc2ccccc2[nH]1,36.2,–,–,57.4,–,–
